Compound activity from PubChem.
ALDH1A1 block – qHTS Assay for Inhibitors of Aldehyde Dehydrogenase 1 (ALDH1A1); Aldehyde dehydrogenase 1A1 (Homo sapiens), P00352; 7.3% of 220,000 active; Potency, µM (series often up to 75.3 µM), for the others: top-dose activity, negative = inhibition, actives largely listed as inhibitors; Purified ALDH1A1, NADH fluorescence, propionaldehyde substrate; AID 1030, 2008;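 also: potency is read from the fitted curve at half-maximal effect; plate controls were no enzyme wells and a reference inhibitor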
PNC assembly inh – High Content Assay for Compounds that inhibit the Assembly of the Perinucleolar Compartment | activity change (PNC), negative = inhibition, % at 10 µM | 3.1% of 140,000 active | PC3M PTB-GFP, PNC prevalence imaging, 16 h; stronger effect = lower value;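 active = readout at or below -70, meaning at least 70% loss of cells showing the perinucleolar compartment, a nuclear body marking cancer cells; inconclusive = readout between -30 and a set limit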;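 also: plate controls were DMSO wells for no effect and camptothecin positive control wells for full effect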
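Read-out is percentage of cells bearing a perinucleolar compartment, from automated 20x imaging of fixed, Hoechst-stained PC3M PTB-GFP cells. Cells were seeded 4 h, then exposed 16 h to compound (23 nl of library stock) in duplicate plates.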
HPGD block – qHTS Assay for Inhibitors of HPGD (15-Hydroxyprostaglandin Dehydrogenase) | 15-hydroxyprostaglandin dehydrogenase [NAD(+)] (Homo sapiens), P15428 | purified HPGD, NADH fluorescence kinetic, PGE2 substrate | Potency, µM, without a hit: at the highest dose activity change, negative = inhibition, hits mostly inhibitors | 4.3% of 150,000 active | AID 894, 2007; also: potency is read from the fitted curve at half-maximal effect
Target sequence (P15428 whole entry, looked up): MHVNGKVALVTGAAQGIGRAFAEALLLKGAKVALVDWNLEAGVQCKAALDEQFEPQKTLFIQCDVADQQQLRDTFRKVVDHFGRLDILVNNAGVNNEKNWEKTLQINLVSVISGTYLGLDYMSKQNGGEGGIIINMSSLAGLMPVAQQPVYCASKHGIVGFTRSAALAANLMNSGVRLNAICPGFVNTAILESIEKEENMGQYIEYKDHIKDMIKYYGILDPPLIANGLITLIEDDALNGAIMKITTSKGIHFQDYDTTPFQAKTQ
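20 nM HPGD preincubated 15 min at room temperature with compound in 50 mM Tris-HCl pH 8, 0.01% Tween 20. Started with 1 mM NAD+ and 30 uM prostaglandin E2; NADH fluorescence (360/450 nm) read 5 times over 30-s intervals, last minus first.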
* hit, by the source's call; ? = inconclusive; . = no result shown; [ ] = another dose, or the depositor's remark. Compounds with a hit are over-represented: about 11% of the library has one in this group of screens. Unless noted, calls follow the shape of the dose curve; as a rule, active = well fitted inhibition curve with a large enough effect (not every such curve was filed as active); inconclusive = small, poorly fitted or top-dose-only effect, or another doubt; inactive = no such curve, though single readings can be large or run the other way. Unless noted, % is scaled to controls: 0 for no effect and ±100 for the full control effect.

SMILES	ALDH1A1 block	PNC assembly inh	HPGD block
CC1=CC2=C(OC1N(C)C)c1cccc3cccc(c13)C2=O (configuration not stated)	2.2µM*	17	-12%
Fc1ccc(-c2csc3[n+]2CCS3)cc1	-7%	-5	2%
CCSC1=N/C(=C\c2ccccc2)C(=O)N1c1ccc(OC)cc1	3%	.	.
COc1ccc(CCNC(=O)C(C)Sc2ccc(C)cc2)cc1OC (configuration not stated)	0%	12	-7%
Cc1cc(C(=O)OCC(=O)N2CC(C)CC(C)C2)c(C)o1 (configuration not stated)	14µM*	23	-8%
COc1ccc(OC)c(S(=O)(=O)N2CCC(C(=O)NCC3CCCO3)CC2)c1 (configuration not stated)	12%	?	-10%
CC1CCCC(C)N1C(=O)COc1ccc(C(=O)N/N=C/c2ccc(C(=O)O)cc2)cc1 (configuration not stated)	-2%	.	.
Cc1cc(N2CCN(S(=O)(=O)Cc3ccccc3)CC2)n2ncnc2n1	-2%	-99*	-7%
CN1CCc2nc(SCC(=O)Nc3cccc(F)c3)c(C#N)c(-c3cccs3)c2C1	8.9µM*	14	-25%
Cc1cc(C)c(C)c(S(=O)(=O)NC(C(=O)O)C(C)C)c1C (configuration not stated)	1%	.	.
COC(=O)c1cc(OC)c(OC)cc1NC(=S)N1CCN(c2ccccc2)CC1	-3%	37	-9%
COc1ccc(N2CCC(CNC(=O)Nc3ccccc3)C2)cc1 (configuration not stated)	5µM*	3	?
COc1cccc(N(CC(=O)NCC2CCCO2)C(=O)CCC(=O)Nc2nccs2)c1 (configuration not stated)	-3%	.	.
CN1CCN(c2ccc(C(=O)NC3CCCCC3)cc2[N+](=O)[O-])CC1	-12%	.	.
CCN(CC)c1ccc(NC(=S)NC(=O)c2ccco2)cc1	25µM*	.	.
CCOc1ccc(S(=O)(=O)N/N=C(\C)c2ccc(OC)cc2OC)cc1	22µM*	.	.
Cc1cc(C)c(OCCCCN(C)C)c(Br)c1	22µM*	.	.
COc1cc(C2C(C#N)=C(C)NC3=C2C(=O)c2ccccc23)cc(OC)c1OC (configuration not stated)	3%	-116*	-6%
N[C@H]1[C@@H](C(=O)O)[C@H]2C=C[C@H]1C2	0.5µM*	.	2%
COC(=O)[C@@H]1C[C@H]1[C@@H](NC(=O)c1ccc(Br)cc1)c1ccccc1	-3%	.	-2%
Cc1ccc2cc(S(=O)(=O)NCCCN3CCOCC3)ccc2c1	2%	.	.
O=C1OC(c2cccc([N+](=O)[O-])c2)C2(CCCC2)C(=O)C12CCCCC2 (configuration not stated)	-5%	48	-17%
Brc1ccc(-c2nnc3n2CCCCC3)cc1	13µM*	-28	7.1µM*
Cc1cc(C(=O)NCC(=O)OCC(=O)NCCc2ccccc2)ccc1[N+](=O)[O-]	-10%	.	.
Cc1cc(C)n(/N=C/c2cccc([N+](=O)[O-])c2)c(=O)c1	14%	-15	?
SMILES	ALDH1A1 block	PNC assembly inh	HPGD block
COc1ccccc1CNc1ncncc1-c1ccccc1OC	1%	.	.
CC(C)=C1C(=O)NN(c2ccc(F)c(Cl)c2)C1=O	-2%	16	8.9µM*
COc1cccc(CN2CCN(c3nc4nonc4nc3NC3CC3)CC2)c1	-10%	.	.
COc1ccccc1N1CCN(CCCNC(=O)Nc2ccccc2C)CC1	7%	34	1%
C=CCn1c(CCC(=O)Nc2ccc(C)c(Cl)c2)nnc1SCC(=O)Nc1ccccc1C	?	25	-7%
CCCCN(C(=S)NC(=O)c1cc(OC)c(OC)c(OC)c1)c1c(N)n(Cc2ccccc2)c(=O)[nH]c1=O	-13%	46	-8%
CCCc1cc(NC(=O)CCl)n(-c2ccccc2)n1	0.89µM*	.	.
O=c1c2ccccc2c(C=NC2CCS(=O)(=O)C2)c(O)n1-c1ccccc1 (configuration not stated)	18µM*	-25	-11%
Cc1cc(C(=O)N/N=C2\CCCc3ccccc32)c(C)o1	-4%	-113*	-8%
O=S(=O)(CCN(CCS(=O)(=O)C(F)(F)F)CC1CCCO1)C(F)(F)F (configuration not stated)	7.1µM*	-3	-13%
CC(C)c1ccc(C2CC(=O)N3CN(C)CSC3=C2C#N)cc1 (configuration not stated)	3.5µM*	-1	14µM*
S=C(Nc1ccc2cn[nH]c2c1)Nc1ccc2cn[nH]c2c1	?	.	-3%
Cc1cc2oc(=O)cc(CN3CCN(S(=O)(=O)c4cccs4)CC3)c2cc1C	?	-10	?
CCC(=O)N(Cc1ccco1)c1nc(-c2cc(OC)ccc2OC)cs1	-1%	-100*	-14%
CCOC(=O)Nc1ccc2c(CN3C(=O)NC4(CCCC4)C3=O)cc(=O)oc2c1	?	-100*	?
COc1ccccc1CN1CCNC(=O)C1CC(=O)N(C)Cc1ccon1 (configuration not stated)	-1%	.	.
C/C(=C\C(=O)c1ccc(Br)cc1)NCc1ccc(C)cc1	?	18	-11%
O=C(Nc1cccc(F)c1)N1CC[C@@]2(CCCN(C(=O)c3cc(C(F)(F)F)cc(C(F)(F)F)c3)C2)C1	4%	.	-4%
CN1CCN(NS(=O)(=O)c2cccs2)CC1	?	-9	-7%
CC(C)Cc1ccc(/C=C/C(=O)NC2CC2)cc1	5%	?	-28%
CCn1c(=O)c2c(nc3n2CCN3c2ccccc2)n(C)c1=O	1%	.	.
COC(=O)N1CC=CC1(C)C(=O)O (configuration not stated)	5%	.	-6%
Cc1ccccc1-n1c(SCC(=O)Nc2ccccc2)nc2nc3c(cc2c1=O)CCCC3	7.9µM*	-2	-6%
CCn1cc(C(=O)Nc2cccc(C)c2)c(=O)c2ccc(C)nc21	-3%	.	.
CN1CCN(C(=O)c2ccc3c(c2)NC(=O)C(C)(C)O3)CC1	-4%	13	8.9µM*
SMILES	ALDH1A1 block	PNC assembly inh	HPGD block
O=C(Cc1ccc(Br)cc1)Nc1cccc(Cl)c1	8%	.	.
O=c1cc(-c2cccc(F)c2)[nH]c2cc(Cl)ccc12	1%[120 µM]	.	-7%
C/C(CS(=O)(=O)c1ccccc1)=N\O	13%	.	.
CCc1cccc2c(C(=S)N3CCOCC3)c[nH]c12	-1%	.	.
COc1ccc(CS(=O)(=O)/C(Cl)=C(/Cl)C(=O)Nc2ccc(OC)nc2)cc1	1.6µM*	-6	-9%
O=C(O)c1ccccc1SCC(=O)N1CCCCC1	11%	-6	-6%
